Measurements from PubChem BioAssay.
The source made the active and inactive calls. Cut-off read from the data, not from the text of the source, unless noted: active = inhibition above about 36%; inactive = the rest. Bridge positions count the residues as written; N and C are the ends. Square brackets hold non-standard residues; d marks the D form. Peptide text beside a SMILES is read from it.

Columns and labels:
[1] = molecular target: Nuclear receptor coactivator 3 (Homo sapiens) (UniProt Q9Y6Q9); assay: SRC3 coactivator transcriptional activity inhibitors, confirmation, cell-based, luminescence, quadruplicate (AID 588792;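 active = mean inhibition over 43.08%, the solvent-only control mean plus 3 SD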;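 note: 0% = DMSO treated cells and 100% = gossypol at 36 µM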); conditions: HEK293 GAL4-SRC3 luciferase reporter, at 3.6 µM, hits give high values
[2] = system: transactivating tegument protein VP16 (Human herpesvirus 1), Gal4-VP16 luciferase reporter; assay: VP16 transactivation inhibitors, counter-screen for SRC3 inhibitor project, cell-based, luminescence, high throughput (AID 588794; in the data active = inhibition above about 30%); conditions: mammalian cells, VP16-driven luciferase reporter luminescence; at 3.6 µM; hits give high values
[3] = molecular target: Nuclear receptor coactivator 1 (Homo sapiens) (UniProt Q15788); assay: SRC1 coactivator transcriptional activity inhibitors, confirmation, cell-based, luminescence, quadruplicate (AID 588820;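 active = mean inhibition above 46.68%, the untreated control wells mean plus 3 SD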;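 note: 0% = DMSO wells and 100% = gossypol 36 µM treated wells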); conditions: HEK293 GAL4-SRC1 luciferase reporter, at 3.6 µM, hits give high values
Chain of Nuclear receptor coactivator 1 (Homo sapiens) (Q15788 whole entry, looked up, the tested form may be a part): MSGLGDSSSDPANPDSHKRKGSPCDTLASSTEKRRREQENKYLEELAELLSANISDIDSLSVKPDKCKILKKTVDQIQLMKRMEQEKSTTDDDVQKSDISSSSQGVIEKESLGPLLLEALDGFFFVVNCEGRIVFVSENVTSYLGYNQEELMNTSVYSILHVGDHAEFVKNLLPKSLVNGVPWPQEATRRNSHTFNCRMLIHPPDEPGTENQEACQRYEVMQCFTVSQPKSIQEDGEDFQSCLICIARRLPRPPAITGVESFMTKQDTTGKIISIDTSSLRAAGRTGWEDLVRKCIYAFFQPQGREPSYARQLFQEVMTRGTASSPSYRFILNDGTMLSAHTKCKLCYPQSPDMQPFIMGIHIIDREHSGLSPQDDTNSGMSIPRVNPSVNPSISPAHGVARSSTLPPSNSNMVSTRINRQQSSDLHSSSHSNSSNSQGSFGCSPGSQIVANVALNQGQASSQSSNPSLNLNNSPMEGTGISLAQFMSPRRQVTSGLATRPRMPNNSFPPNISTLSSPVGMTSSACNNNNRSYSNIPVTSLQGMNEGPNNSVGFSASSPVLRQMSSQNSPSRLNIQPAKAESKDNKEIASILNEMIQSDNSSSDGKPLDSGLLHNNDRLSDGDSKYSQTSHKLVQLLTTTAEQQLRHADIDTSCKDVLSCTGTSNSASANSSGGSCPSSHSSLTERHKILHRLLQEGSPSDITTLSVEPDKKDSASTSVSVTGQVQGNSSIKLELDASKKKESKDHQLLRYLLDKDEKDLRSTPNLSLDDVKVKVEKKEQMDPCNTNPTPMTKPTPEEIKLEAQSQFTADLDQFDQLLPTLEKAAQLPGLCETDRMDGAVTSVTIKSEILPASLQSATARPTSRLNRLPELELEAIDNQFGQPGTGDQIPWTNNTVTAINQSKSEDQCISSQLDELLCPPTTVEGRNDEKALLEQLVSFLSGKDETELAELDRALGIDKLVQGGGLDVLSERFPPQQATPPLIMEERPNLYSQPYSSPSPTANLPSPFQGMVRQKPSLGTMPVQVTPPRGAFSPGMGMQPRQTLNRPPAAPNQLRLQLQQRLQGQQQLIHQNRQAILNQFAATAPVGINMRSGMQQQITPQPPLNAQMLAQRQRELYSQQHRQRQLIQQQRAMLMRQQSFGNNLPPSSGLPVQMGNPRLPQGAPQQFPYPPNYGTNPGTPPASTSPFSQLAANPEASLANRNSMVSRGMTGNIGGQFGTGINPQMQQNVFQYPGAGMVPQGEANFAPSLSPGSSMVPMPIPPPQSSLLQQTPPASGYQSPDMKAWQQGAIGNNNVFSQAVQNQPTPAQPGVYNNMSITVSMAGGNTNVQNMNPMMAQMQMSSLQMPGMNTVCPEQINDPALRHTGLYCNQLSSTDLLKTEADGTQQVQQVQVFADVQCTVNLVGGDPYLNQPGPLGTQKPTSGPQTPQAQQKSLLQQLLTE

[4] = VP16 transactivation inhibitors, counter-screen for SRC1 inhibitor project, cell-based, luminescence, high throughput (AID 588824; in the data active = inhibition above about 25%); conditions: cell-based VP16 transactivation luciferase luminescence; at 3.6 µM; hits give high values
[5] = StAR promoter reporter inhibitors, counter-screen for LRH-1 inverse agonist project, cell-based, luminescence, high throughput (AID 651611; in the data active = inhibition above about 28%); conditions: StAR promoter luciferase reporter counterscreen, at 3.6 µM, hits give high values
[6] = molecular target: Nuclear receptor subfamily 5 group A member 2 (Homo sapiens) (UniProt O00482); assay: LRH-1 (NR5A2) inverse agonists, retest, confirmation, cell-based, luminescence (AID 651613; in the data active = inhibition above about 42%;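 note: HEK293T cells co-transfected with LRH-1 and StAR promoter luciferase reporter; 0% = vehicle wells and 100% = parental cells lacking receptor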); conditions: cell-based LRH-1 luciferase reporter, inverse agonism; at 3.6 µM; hits give high values
Chain of Nuclear receptor subfamily 5 group A member 2 (Homo sapiens) (O00482 whole entry, looked up): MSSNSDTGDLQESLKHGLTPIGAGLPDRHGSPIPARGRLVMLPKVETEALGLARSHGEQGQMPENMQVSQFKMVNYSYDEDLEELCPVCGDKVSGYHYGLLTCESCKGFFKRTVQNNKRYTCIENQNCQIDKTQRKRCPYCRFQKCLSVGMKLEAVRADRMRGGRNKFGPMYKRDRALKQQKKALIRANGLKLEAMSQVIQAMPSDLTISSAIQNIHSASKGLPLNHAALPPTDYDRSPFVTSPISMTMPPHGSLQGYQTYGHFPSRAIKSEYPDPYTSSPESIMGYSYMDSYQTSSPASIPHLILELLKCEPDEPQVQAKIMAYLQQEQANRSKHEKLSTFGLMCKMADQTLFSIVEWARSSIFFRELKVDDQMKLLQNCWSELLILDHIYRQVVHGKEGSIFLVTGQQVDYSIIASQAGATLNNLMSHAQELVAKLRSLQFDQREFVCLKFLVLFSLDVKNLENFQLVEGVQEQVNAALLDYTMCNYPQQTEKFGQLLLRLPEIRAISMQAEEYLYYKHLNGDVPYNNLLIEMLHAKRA

[7] = molecular target: Steroidogenic factor 1 (Homo sapiens) (UniProt Q13285); assay: SF1 (NR5A1) inverse agonists, counter-screen for LRH-1 inverse agonist project, cell-based, luminescence, high throughput (AID 651614; in the data active = inhibition above about 44%;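 note: cells cotransfected with StAR promoter reporter and SF1 expression vector; 0% = vehicle on cells with receptor and 100% = vehicle on cells lacking receptor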); conditions: cell-based SF1 luciferase reporter, at 3.6 µM, hits give high values
Chain of Steroidogenic factor 1 (Homo sapiens) (Q13285 whole entry, looked up, the tested form may be a part): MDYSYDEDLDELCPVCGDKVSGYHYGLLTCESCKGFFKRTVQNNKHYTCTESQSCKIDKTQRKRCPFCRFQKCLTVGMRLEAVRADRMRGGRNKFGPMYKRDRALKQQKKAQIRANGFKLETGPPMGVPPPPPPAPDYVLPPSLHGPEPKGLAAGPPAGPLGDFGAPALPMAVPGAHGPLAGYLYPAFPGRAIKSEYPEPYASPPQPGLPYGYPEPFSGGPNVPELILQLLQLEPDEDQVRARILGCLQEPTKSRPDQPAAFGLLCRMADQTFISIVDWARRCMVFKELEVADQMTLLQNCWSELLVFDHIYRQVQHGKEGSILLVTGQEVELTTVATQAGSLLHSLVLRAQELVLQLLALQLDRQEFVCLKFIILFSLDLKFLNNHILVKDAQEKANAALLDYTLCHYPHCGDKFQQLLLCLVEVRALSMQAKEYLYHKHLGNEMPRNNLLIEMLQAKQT

[8] = VP16 transactivation reporter inhibitors, counter-screen for LRH-1 inverse agonist project, cell-based, luminescence, high throughput (AID 651615; in the data active = inhibition above about 33%); conditions: Gal4-VP16 luciferase reporter cells, at 3.6 µM, hits give high values
[9] = system: transactivating tegument protein VP16 (Human herpesvirus 1); assay: VP16 transactivation reporter inhibitors, counter-screen for SRC2 inhibitor project, cell-based, luminescence, single concentration (AID 652007); conditions: cell-based VP16 transactivation luciferase reporter, at 8.9 µM, hits give high values
[10] = molecular target: Nuclear receptor coactivator 2 (Homo sapiens) (UniProt Q15596); assay: SRC2 coactivator transcriptional activity inhibitors, confirmation, cell-based, luminescence, HEK293, triplicate (AID 652008;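 active = mean inhibition above 46.5%, the solvent-only control mean plus 3 SD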;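 note: 0% = DMSO-treated cells and 100% = Gossypol at 36 µM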); conditions: HEK293 GAL4-SRC2 luciferase reporter, at 8.9 µM, hits give high values
Chain of Nuclear receptor coactivator 2 (Homo sapiens) (Q15596 whole entry, looked up, the tested form may be a part): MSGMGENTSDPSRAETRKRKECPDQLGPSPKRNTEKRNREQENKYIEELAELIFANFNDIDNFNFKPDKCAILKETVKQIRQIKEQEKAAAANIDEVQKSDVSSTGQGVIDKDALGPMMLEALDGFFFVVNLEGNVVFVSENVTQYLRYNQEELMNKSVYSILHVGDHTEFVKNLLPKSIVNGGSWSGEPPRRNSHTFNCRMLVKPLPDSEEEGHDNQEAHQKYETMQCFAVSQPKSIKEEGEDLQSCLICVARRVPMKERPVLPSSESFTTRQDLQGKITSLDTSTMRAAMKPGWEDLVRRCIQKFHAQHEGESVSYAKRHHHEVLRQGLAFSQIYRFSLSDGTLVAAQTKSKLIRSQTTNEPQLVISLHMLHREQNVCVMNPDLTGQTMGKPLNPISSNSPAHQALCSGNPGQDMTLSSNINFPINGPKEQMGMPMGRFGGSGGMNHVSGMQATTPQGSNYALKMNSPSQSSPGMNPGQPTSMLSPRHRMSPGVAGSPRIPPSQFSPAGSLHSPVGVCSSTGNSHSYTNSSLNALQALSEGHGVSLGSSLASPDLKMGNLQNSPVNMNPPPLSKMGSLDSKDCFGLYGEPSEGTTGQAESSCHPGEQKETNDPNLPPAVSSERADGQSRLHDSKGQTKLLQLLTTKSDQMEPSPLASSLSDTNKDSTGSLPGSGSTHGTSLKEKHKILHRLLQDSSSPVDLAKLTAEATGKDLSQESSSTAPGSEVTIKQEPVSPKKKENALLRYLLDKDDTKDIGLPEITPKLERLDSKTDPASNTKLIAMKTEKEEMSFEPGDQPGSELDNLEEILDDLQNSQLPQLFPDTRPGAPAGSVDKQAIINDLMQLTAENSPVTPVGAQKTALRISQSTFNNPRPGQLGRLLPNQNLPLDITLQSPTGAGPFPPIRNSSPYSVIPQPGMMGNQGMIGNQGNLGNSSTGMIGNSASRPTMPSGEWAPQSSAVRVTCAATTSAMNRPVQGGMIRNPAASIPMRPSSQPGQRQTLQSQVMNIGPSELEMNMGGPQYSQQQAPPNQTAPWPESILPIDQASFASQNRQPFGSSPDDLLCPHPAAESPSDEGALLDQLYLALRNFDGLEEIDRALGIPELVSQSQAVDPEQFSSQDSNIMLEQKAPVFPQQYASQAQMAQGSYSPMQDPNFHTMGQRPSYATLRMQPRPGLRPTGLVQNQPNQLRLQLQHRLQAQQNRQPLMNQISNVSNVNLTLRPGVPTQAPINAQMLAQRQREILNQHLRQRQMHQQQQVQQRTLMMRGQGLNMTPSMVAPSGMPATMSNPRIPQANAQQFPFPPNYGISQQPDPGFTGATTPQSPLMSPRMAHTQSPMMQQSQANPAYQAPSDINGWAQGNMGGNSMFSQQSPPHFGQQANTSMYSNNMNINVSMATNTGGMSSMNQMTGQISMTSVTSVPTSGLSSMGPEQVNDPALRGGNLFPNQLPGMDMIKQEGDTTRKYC

Measured: inhibition

CC1CC(C)C(=O)C(C(CC2CC(=O)NC(=O)C2)OC(=O)CC(=O)c2ccccc2)C1 (stereo not given)
active: [1] 93.1% | [2] 88.9% | [3] 81.3% | [4] 87.8% | [5] 91.6% | [6] 108% | [7] 96.9% | [8] 91.7% | [9] 37.2% | [10] 52.5%

O=C(CCC1CCCC1)Nc1ccc(C(=O)NCc2cccnc2)cc1
inactive: [4] 24.4% | [9] -5.72%
active: [1] 88.5% | [2] 43.3% | [3] 62.4% | [5] 88% | [6] 98.7% | [7] 94.8% | [8] 66.9% | [10] 48.6%

CCCNC1=C(N(C(C)=O)c2cccc(F)c2)C(=O)c2ccccc2C1=O
active: [1] 49.9% | [2] 65.3% | [3] 58.6% | [4] 67.2% | [5] 68.9% | [6] 68.8% | [7] 88% | [8] 69.2%
inactive: [9] 24.1% | [10] 34.3%

COc1ccc(S(=O)(=O)N2CCOCC2)cc1NC(=O)CCNC(=O)c1ccc([N+](=O)[O-])cc1
active: [1] 88.6% | [2] 60.8% | [3] 75.6% | [4] 33.3% | [5] 89.2% | [6] 99.3% | [7] 95.5% | [8] 72.9% | [10] 49.4%
inactive: [9] 4.19%

CN1CCN(c2ccc(-c3ccc4ccccc4n3)cc2)CC1
active: [1] 72.1% | [2] 62.6% | [4] 36.6% | [5] 63.8% | [7] 64% | [9] 61.1% | [10] 79.3%
inactive: [3] 34.8% | [6] 8.01% | [8] 26.9%

CC[C@H](C)[C@@H]1NC(=O)[C@@H](CC(C)C)NC(=O)[C@H](C(C)C)NC(=O)[C@H]2CSSC[C@H](NC1=O)C(=O)N2 (cyclo(C[dC]V[dL]I); disulfide 1-2)
active: [1] 99.9% | [2] 98.3% | [3] 99.6% | [4] 98% | [5] 96% | [6] 109% | [7] 97.7% | [8] 97.5% | [9] 98.3% | [10] 99.6%

Cc1ccccc1C(=O)N1CCN(c2ccc(NC(=O)c3ccc4c(c3)OCO4)cc2)CC1
active: [1] 55.4% | [2] 72.5% | [3] 60.7% | [4] 72.9% | [5] 60.1% | [6] 75.1% | [7] 76.1% | [8] 80.7%
inactive: [9] 10.2% | [10] 27.1%

Cc1ccc(C(=O)O/N=C(\N)c2ccccn2)c(Cl)c1
active: [9] 50.6% | [10] 70.8%
inactive: [1] 28.7% | [2] 11.1% | [3] -47.4% | [4] -23.7% | [5] -22.8% | [6] -86.9% | [7] 4.43% | [8] -54.1%

Cc1ccc(/C=C2/SC(=S)N(CCCC(=O)Nc3ccc(O)cc3)C2=O)cc1
inactive: [2] 12.8% | [3] 41.2% | [4] 3.55% | [6] 6.39% | [8] -5.05%
active: [1] 57% | [5] 55% | [7] 52.3% | [9] 43.6% | [10] 54.1%

CC(C)(C)c1ccc(C(=O)Nc2sc3c(c2C(=O)O)CCC3)cc1
active: [1] 48.4% | [2] 73% | [4] 73.4% | [5] 77.2% | [6] 95.7% | [7] 90.7% | [8] 77.3%
inactive: [3] 42.3% | [9] 8.37% | [10] 10.1%

O=S(=O)(c1ccc(NC(=S)NCc2cccnc2)cc1)N1CCCCC1
inactive: [9] 12.3%
active: [1] 91% | [2] 72.3% | [3] 77.6% | [4] 65.2% | [5] 90.8% | [6] 102% | [7] 96.3% | [8] 88.6% | [10] 50.2%

Clc1ccc(-n2ncc3c(NCCN4CCOCC4)ncnc32)cc1
active: [5] 28.4% | [9] 36.7% | [10] 58.9%
inactive: [1] 37.8% | [2] -3.35% | [3] 3.19% | [4] -21.6% | [6] -30.3% | [7] 33.4% | [8] -23.4%

CCCCCCCC/C=C\CCCCCCCC(=O)NCCc1ccc(O)c(O)c1
inactive: [1] 22% | [2] -11.3% | [3] -70% | [4] -11.4% | [5] -4.3% | [6] -29.9% | [7] 4.21% | [8] -16.1% | [9] 1.26% | [10] 21%

O=[N+]([O-])c1nn(-c2ccc3c(c2)OCCO3)n(O)c1=Nc1ccccc1
active: [1] 81% | [3] 70.5% | [5] 68.9% | [6] 44.6% | [7] 66.5% | [8] 33.9% | [10] 91.4%
inactive: [2] -12.3% | [4] 16.2% | [9] 35.2%

CN(c1ncnc(N)c1[N+](=O)[O-])C1CCCCC1
active: [1] 82.5% | [2] 59.7% | [3] 69.9% | [4] 55.3% | [5] 32.3% | [6] 56.7% | [7] 44.1% | [8] 72.2% | [10] 59.8%
inactive: [9] 28.4%

O=C(CN1C(=O)c2ccccc2S1(=O)=O)c1ccc2c(c1)OCCCO2
active: [1] 93.3% | [2] 92.4% | [3] 82.5% | [4] 91.8% | [5] 91% | [6] 99.8% | [7] 92.4% | [8] 90.3% | [9] 94.4% | [10] 98%

CC(C)(C)OC(=O)NCCCCCc1cn([C@@H](CO)C(=O)NCCCCCCCCCCC(=O)N2CCN(C(=O)OC(C)(C)C)CC2)nn1
inactive: [1] 23.4% | [3] 0.34%
active: [2] 66.8% | [4] 71.4% | [5] 59.5% | [6] 69.4% | [7] 69.9% | [8] 80.6% | [9] 55% | [10] 48.7%

COc1ccc(C[C@H](N)C(=O)N[C@H]2[C@@H](O)[C@H](n3cnc4c(N(C)C)ncnc43)O[C@@H]2CO)cc1
active: [1] 97% | [2] 94.2% | [3] 89.3% | [4] 91.8% | [5] 97% | [6] 111% | [7] 99.4% | [8] 99.4% | [9] 91% | [10] 92.4%

COC1=CC(=O)c2nc(Cl)ccc2C1=O
active: [1] 67.8% | [2] 55.1% | [4] 60.7% | [5] 56.2% | [6] 65.1% | [7] 70% | [8] 72.2% | [10] 89.5%
inactive: [3] -9.24% | [9] 24.5%

COc1ccc2cc3c(N)nn(C(=O)c4ccccc4[N+](=O)[O-])c3nc2c1
active: [1] 76.5% | [2] 59.9% | [3] 64.8% | [4] 61.3% | [5] 44.6% | [6] 67.5% | [7] 46.9% | [8] 78% | [10] 46.6%
inactive: [9] 3.64%

NC(=S)NN=Cc1nccc2c(C(F)(F)C(F)(F)C(F)(F)F)cccc12
inactive: [9] -16.1% | [10] 18.2%
active: [1] 93.5% | [2] 87.2% | [3] 85.5% | [4] 88.5% | [5] 92.3% | [6] 107% | [7] 95.6% | [8] 82.1%

COc1ccc(CC2C(=O)NC(C)C(=O)N(C)C3Cc4ccc(cc4)Oc4cc(ccc4O)CC(C(=O)NC(C)C(=O)NC(C)C(=O)N2C)N(C)C3=O)cc1 (stereo not given)
active: [1] 97.6% | [2] 96.4% | [3] 90.6% | [4] 95% | [5] 96% | [6] 110% | [7] 98.6% | [8] 97.2% | [9] 82.2% | [10] 76.9%

CC(C)(C)C(=O)Nc1ccc(NC(=O)c2ccco2)nc1
inactive: [3] 39.4% | [6] 15.6%
active: [1] 69.9% | [2] 64.1% | [4] 39.8% | [5] 56.1% | [7] 59.4% | [8] 36.7% | [9] 72.7% | [10] 92.8%

CC(O)CC(=O)OC[C@]12CC[C@H]3[C@@](C)(CC[C@H]4C(C)(C)CCC[C@]34C)[C@@H]1CC(C1=CC(=O)OC1O)O2 (stereo not given in full)
active: [2] 53.4% | [4] 43.4% | [5] 51.2% | [6] 76.6% | [7] 80.5% | [8] 75.2% | [9] 50.6%
inactive: [1] 30.2% | [3] 31% | [10] -41%

COc1ccc(/C=C2\SC(=O)N(CCCC(=O)Nc3cc(Cl)ccc3C(=O)O)C2=O)cc1
active: [1] 86.5% | [2] 77% | [3] 75.5% | [4] 70.3% | [5] 83.7% | [6] 94% | [7] 82% | [8] 75.7% | [9] 93.9% | [10] 97.8%

Cc1cc(C(=O)CSc2ccc(F)cc2)cc(C)c1OC(=S)N(C)C
active: [2] 43.6% | [10] 65.7%
inactive: [1] 41.6% | [3] 2.12% | [4] -8.86% | [5] -28.6% | [6] -65.3% | [7] -23.4% | [8] -17.3% | [9] 22.6%

O=C(N/N=C\c1ccc([N+](=O)[O-])o1)C1COc2ccccc2O1 (stereo not given)
active: [7] 49.8% | [9] 40.8% | [10] 51.5%
inactive: [1] 35.9% | [2] 9.31% | [3] -8.42% | [4] -19.5% | [5] 27.1% | [6] 40.7% | [8] -8.47%

NC(=O)c1cc2ccncc2c2ccccc12
active: [1] 80.3% | [2] 64.8% | [3] 78.5% | [4] 59.3% | [5] 42.8% | [6] 62.1% | [7] 58.1% | [8] 77.2% | [10] 68.9%
inactive: [9] 20.5%
